Measurements reported in the supplement of paper PMC12669032.

test system: Bacteroides thetaiotaomicron; assay: growth AUC relative to DMSO control (median of replicates) (fraction); higher = more growth (less inhibition), active = hit call of the paper; conditions: 20 µM; 24 h;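 active = AUC reduced over 20% with Padj below 0.05 in at least 2 of 3 replicates; inactive = otherwise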
Outline: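 Three biological replicates, each grown on a separate day, were combined as a median for every value. In each, a gut bacterial monoculture in mGAM started at OD600 0.05 and grew anaerobically at 37 °C with 20 µM compound (1% DMSO), with OD600 read hourly over 24 h. Area under the growth curve was normalised against the plate median of solvent-only wells, or against row and column medians on the industrial chemical plate, after the minimum OD was set to 0.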

| SMILES | growth AUC |
| --- | --- |
| CCS(=O)(=O)c1nc2ccccn2c1S(=O)(=O)NC(=O)Nc1nc(OC)cc(OC)n1 | 0.995 (inactive) |
| C[Si](Cn1cncn1)(c1ccc(F)cc1)c1ccc(F)cc1 | 0.895 (inactive) |
| CCSC(=O)N1CCCCCC1 | 0.995 (inactive) |
| O=[N+]([O-])c1ccc(Oc2ccc(C(F)(F)F)cc2[N+](=O)[O-])cc1 | 0.92 (inactive) |
| CC#Cc1cc(C)nc(Nc2ccccc2)n1 | 0.945 (inactive) |
| COP(=O)(OC)OC1=C(Cl)C2C=CCC12 (stereo not given) | 1.02 (inactive) |
| CCC(C)[C@H]1O[C@]2(C=C[C@@H]1C)C[C@@H]1C[C@@H](C/C=C(\C)[C@@H](O[C@H]3C[C@H](OC)[C@@H](O[C@H]4C[C@H](OC)[C@@H](O)[C@H](C)O4)[C@H](C)O3)[C@@H](C)/C=C/C=C3\CO[C@@H]4[C@H](O)C(C)=C[C@@H](C(=O)O1)[C@]34O)O2.CO[C@H]1C[C@H](O[C@H]2[C@H](C)O[C@@H](O[C@@H]3/C(C)=C/C[C@@H]4C[C@@H](C[C@]5(C=C[C@H](C)[C@@H](C(C)C)O5)O4)OC(=O)[C@@H]4C=C(C)[C@@H](O)[C@H]5OC/C(=C\C=C\[C@@H]3C)[C@]54O)C[C@@H]2OC)O[C@@H](C)[C@@H]1O (stereo not given in full) | 1.01 (inactive) |
| C[C@@H](Oc1ccc(Oc2nc3ccc(Cl)cc3o2)cc1)C(=O)O | 1.01 (inactive) |
| N#Cc1cc(I)c(O)c(I)c1 | 0.919 (inactive) |
| CCc1cnc(C2=NC(C)(C(C)C)C(=O)N2)c(C(=O)O)c1 (stereo not given) | 0.981 (inactive) |
